Pf Dd2 inh = inhibitors of Plasmodium falciparum Dd2 growth | P. falciparum Dd2 growth, SYBR Green, 72 h | Potency, µM (highest dose often 28.9 µM), hits mostly inhibitors | hit rate 4.3% among 120,000; active means well fitted inhibition curve with a large enough effect; further: nearly all actives have a fitted effect of over 65% in size
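Infected erythrocytes (Dd2, 0.3% parasitemia, 2.5% hematocrit final) are added to compound in RPMI-1640/Albumax II medium, grown 72 h at 37C in low oxygen, then lysed with saponin/Triton-X containing SYBR Green and read by fluorescence.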
Of the large screens only hits and unclear results are named; the others gave an inactive call. Many of the other results were omitted from the sample, so hits are more common in it than they were.

CC1(C)[C@H](Cc2cc(COc3ccccc3)on2)C[C@@H]1NC1CCOCC1	Pf Dd2 inh 10µM
Fc1cccc(Cc2nc(-c3nnn4c3COC(c3ccc(Cl)cc3)C4)no2)c1 (configuration not stated)	none
C[C@@]1(O)CCN(Cc2ccc(Br)o2)C[C@H]1N1CCCC1	none
CCc1ccc(-c2cn3c(n2)sc2cc(C(=O)NC4CCCCC4)ccc23)cc1	none
O=C(c1ccc(F)cc1)N1CCC(n2c(=O)[nH]c3ccccc32)CC1	none
O=C1NC(=NC2CCCCC2)C2(CCCN(Cc3cccnc3)C2)N1c1cccnc1 (configuration not stated)	none
c1ccc(CN2CCNc3cc(Nc4ccc(N5CCOCC5)cc4)ncc3C2)cc1	Pf Dd2 inh 11µM
CCc1nc2c(=O)n(CC(=O)NCCN3CCOCC3)nc(C)c2s1	none
CCCn1c(C)cnc1C1CCN(S(=O)(=O)c2cc(OC)ccc2OC)C1 (configuration not stated)	Pf Dd2 inh 3.5µM
CN1CCN(c2nc3c(c(=O)[nH]2)CCN(Cc2cccc(Cl)c2)CC3)CC1	none
CCC(c1ccccc1)N1Cc2cc(NS(=O)(=O)c3ccc(F)cc3)ccc2OC(C)C1=O (configuration not stated)	none
CC(=O)N1CCN(c2nc3ncccc3o2)CC1	none
Cc1ncsc1CN1CCC([C@@H]2CNC[C@H]2CO)CC1	none
O=C(Cn1ccn2nc(-c3ccc(F)cc3)c(CO)c2c1=O)Nc1cc(F)ccc1F	none
COc1ccc2cc1Nc1ccc(cc1)C[C@H](NCc1ccc(C)o1)C(=O)N(C)[C@H](C(=O)NCCC(C)C)C2	Pf Dd2 inh 1µM
CN(C)C[C@@H]1CN(c2ncccn2)C[C@H]1NC(=O)c1ccccc1Cl	none
C#CCN(C)C(=O)[C@@H](C)C1CC[C@@]2(C)Cc3sc(NC)nc3[C@@H](C)[C@@H]2[C@H]1O (some centres not stated)	none
CC(=O)NC[C@H]1C[C@@H]2CCN1C[C@@H]2c1cc(-c2ccccc2)nc(C)n1	none
CC1(C)[C@H](Cc2cc(COc3ccccc3)on2)C[C@@H]1NC(=O)Cc1ccccc1	none
COCC1CN(C(C)=O)CC12CCN(C(=O)c1ccc(C(F)(F)F)cc1)CC2 (configuration not stated)	none
COc1ccccc1C1C=C(c2ccc(C(C)C)cc2)Nc2nnnn21 (configuration not stated)	none
c1cncc(Nc2cc3c(cn2)CN(CC2CCOCC2)CCN3)c1	none
Cc1cccc(-n2ncc(C(=O)N3CCOCC3)c2C2CCN(C(=O)OC(C)(C)C)CC2)c1	none
CC(C)c1noc(CC2CCN(C(=O)c3cccc(N(C)C)c3)CC2)n1	none
C#C[C@H]1CN2CC[C@H]1C[C@@H]2COC(=O)Nc1ccc(OC(F)(F)F)cc1	Pf Dd2 inh 11µM
Cc1ccsc1C(=O)N1CCC2(CC1)N(c1ccccc1)C(=O)CS2(=O)=O	none
COc1cncc(Nc2cnc3ccc(-c4ccc(OC)nc4)nn23)c1	none
Cc1ccc(C(=O)N2CCc3sc(C(=O)NCc4ccc(N(C)C)cc4)cc3C2)cc1	none
COCC(=O)NC1(Cc2cc(-c3ccc(OC)cc3)on2)COC1	none
O=C(c1ccc2nccn2c1)N1CCN(c2ncccn2)CC1	none
COc1cc(Cl)ccc1OCc1nnc(C(=O)N2CCC[C@@H]2c2cccc(F)c2)n1-c1ccccc1	none
Cc1noc(C)c1CC(=O)N1[C@H]2CC[C@@H]1c1cnc(-c3ccc(F)cc3)nc1C2	none
COc1ccc(OC)c(CN2CCNc3cc(Nc4ccccc4)ncc3C2)c1	Pf Dd2 inh 3.5µM
c1ccc(OCc2nc(C3CCCNC3)no2)cc1 (configuration not stated)	Pf Dd2 inh 5.6µM
COc1ccc(CNC(=O)CC2CCCCN(Cc3ccccc3)C2=O)cc1 (configuration not stated)	none
CCCN1C(=O)c2[nH]nc(-c3cccc(OC)c3)c2C1c1ccccn1 (configuration not stated)	none
CCOc1ccc(NC(=O)N2CCC(CC(=O)NCc3ccccc3)C2)cc1 (configuration not stated)	none
COc1ccc(NC(=O)C2(C)CCc3cnc(NCc4ccccc4)nc32)cn1 (configuration not stated)	none
COCCNC(=O)[C@@H]1C[C@@H](O)CN1C1CCN(C(=O)c2ccc3ncccc3c2)CC1	none
CC1CCCCN1CCCNC(=O)c1ccc2c(c1)sc1nc(-c3ccc(F)cc3)cn12 (configuration not stated)	Pf Dd2 inh 1.4µM
Cc1cnc(=O)[nH]c1SCC(=O)Nc1cc(C(F)(F)F)ccc1Cl	none
O=S(=O)(N[C@H]1CO[C@H]2[C@@H]1OC[C@@H]2Nc1nccc(-c2ccc3c(c2)OCO3)n1)c1ccc2ccccc2c1	none
CNC(=O)[C@@H](c1ccc(Cl)cc1)N1CCC[C@H]1C(=O)NC(C)(C)C	none
COCC(=O)N1CCN2C(=O)N(Cc3ccccc3)C(=O)[C@H]2C1	none
Cc1ccccc1NC(=O)CN1C(=O)NC2(CCC(C(C)(C)C)CC2)C1=O (configuration not stated)	none
Cn1c(=O)c2c(nc(SCC(=O)Nc3ccc(F)cc3F)n2Cc2ccccc2)n(C)c1=O	none
O=C(CCC1CCCN(S(=O)(=O)c2ccccc2)C1)N1CCCCC1 (configuration not stated)	none
CCNC(=O)N[C@H]1CC[C@]2(C)CCC([C@H](C)C(=O)NCc3ccccc3OC)[C@H](O)[C@H]2[C@@H]1C (some centres not stated)	none
O=C1NCCCCCCN(S(=O)(=O)Cc2ccccc2F)[C@H]2CCC[C@@H]12	none
CC(=O)NCC(=O)N1Cc2ccccc2CC2(CCCN2Cc2ccccc2)C1 (configuration not stated)	none
O=S(=O)(c1ccccc1)N1CCC(Cc2nncn2-c2ccccc2)CC1	none
COCC(=O)N[C@H]1C[C@@H](Cc2cc(-c3ccc(OC)cc3)on2)C1(C)C	Pf Dd2 inh 2µM
CCc1ccccc1NC(=O)Cn1c(=O)c(-c2noc(C)n2)c2n(c1=O)CCCC2	none
COc1ccc(C2CC(=O)N(Cc3ccc(F)cc3)c3ccccc3S2)cc1OC (configuration not stated)	none
COc1ccccc1C(=O)Nc1cccc(-c2nnc3n2CCCC3)c1	Pf Dd2 inh 4.5µM
CCOC(=O)C1CCN(C(=O)CC(c2ccc(Cl)cc2)c2cn(C)c3ccccc23)CC1 (configuration not stated)	Pf Dd2 inh 4µM
Cc1csc(NC(=O)[C@@H]2CCC[C@@H](NCc3cccnc3)CN(C)C(=O)C2)n1	none
CCN(Cc1noc(C)n1)C(=O)C1CCC(=O)N(Cc2cccc(F)c2)C1 (configuration not stated)	none
COc1cccc(S(=O)(=O)N2CCC(Oc3ccc(C(N)=O)cn3)CC2)c1	none
COc1ccc(CCC(=O)N2CCC3(CC2)CC(N(C(C)=O)C2CC2)CCO3)cc1 (configuration not stated)	none
O=c1cc(-c2cccnc2)oc2c(NCc3ccc(F)cc3)nccc12	Pf Dd2 inh 11.2µM
COc1ccc(CN2CC[C@@](C)(O)[C@H](N3CCCC3)C2)cc1	none
CC(C)(C)c1nc(C(=O)NCCc2ccc(Cl)cc2)n2ccncc12	Pf Dd2 inh 2.2µM
CCOc1cc(=O)n2c(c1C(=O)Nc1ccc(SC)cc1)CCCC2	none
Cc1cccc(-n2c(=O)c3c(cc(C)n3C)n(CC(=O)N(C)c3ccccc3)c2=O)c1	none
CC[C@H]1CN2CC[C@H]1C[C@@H]2CNS(=O)(=O)c1ccccc1	none
Cc1ccc(NC(=O)N[C@@H]2C=C(C(=O)N[C@@H](Cc3cccs3)C(N)=O)C[C@@H](O)[C@@H]2O)cc1	none
Fc1ccccc1OCc1nc(C2CCCNC2)no1 (configuration not stated)	none
